Measurements reported in PubChem BioAssay AID624417 (National Center for Advancing Translational Sciences (NCATS), 2012).
About 6,400 (1.6%) of roughly 410,000 compounds were called active. Roughly 20% stayed inconclusive and do not appear here. Calls come from the whole dose curve; as a rule, active = well fitted inhibition curve with a large enough effect; inconclusive = small, poorly fitted or top-dose-only effect; inactive = no such curve, though single readings can be large or run the other way. What follows is part of a selection rich in actives, with near analogues and random picks from the rest.

biological target: Glucagon-like peptide 1 receptor (Homo sapiens) (UniProt P43220); assay: qHTS of GLP-1 Receptor Inverse Agonists (Inhibition Mode); conditions: HEK293 GLP-1R CRE-luciferase, luminescence, 24 h, GLP-1R form is constitutively active; series mostly up to 38.3 µM; note: nearly all actives have a fitted effect of over 55% in size
Sequence (P43220 whole entry, looked up): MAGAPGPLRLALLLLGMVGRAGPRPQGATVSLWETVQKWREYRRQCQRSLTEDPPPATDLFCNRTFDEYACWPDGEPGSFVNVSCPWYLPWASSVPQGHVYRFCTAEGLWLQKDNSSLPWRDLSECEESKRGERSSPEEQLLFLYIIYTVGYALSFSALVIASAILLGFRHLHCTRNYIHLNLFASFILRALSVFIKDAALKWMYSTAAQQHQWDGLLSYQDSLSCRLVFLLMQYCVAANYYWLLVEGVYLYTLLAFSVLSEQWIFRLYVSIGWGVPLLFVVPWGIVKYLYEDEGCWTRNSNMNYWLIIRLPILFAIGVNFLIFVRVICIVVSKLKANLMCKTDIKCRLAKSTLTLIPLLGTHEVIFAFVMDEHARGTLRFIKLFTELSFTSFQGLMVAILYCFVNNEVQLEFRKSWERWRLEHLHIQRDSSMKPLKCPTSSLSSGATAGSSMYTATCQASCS
From the text: The overall goal of this project was to develop a novel assay for discovering small molecule ligands for class B1 G protein-coupled receptors (GPCRs). Very few agonists (or inverse agonists in inhibition mode) with generally weak activity for this entire group of physiologically important receptors are known to date. To establish proof-of-principle that this critical bottleneck can be overcome with a suitable screening approach, our studies focused on the class B1 receptor for glucagon-like peptide-1 (GLP-1R), a potential therapeutic target for diabetes and neurodegenerative disease. The assay was developed using a cell-based functional readout. Toward this goal, stably transfected HEK293 cell clones were established that co-express (i) a cAMP-responsive luciferase reporter gene, and (ii) constitutively active GLP-1R that upon ligand interaction inhibit (inverse agonists) the luciferase activity. In addition, two control cell lines were developed: (i) one that express only the cAMP-responsive reporter gene to enable initial exclusion of GLP-1R independent effects of candidate probes; and (ii) one with the reported gene cloned with another constitutively active orphan receptor GPR119 to enable exclusion of GLP-1R independent inhibitor effects of candidate inverse agonists. To that end, this assay was optimized for 1536-well format and screened against the MLSMR. […] NIH Molecular Libraries Probe Production Network [MLPCN] NIH Chemical Genomics Center [NCGC] Grant: NS064851 PI Name: Martin Beinborn, Tufts Medical Center
Six ul of cell suspension (200 cells/uL in DMEM + 10% Nu serum + 1% pen-strep) is dispensed in a white solid 1536-well plate. The plates are incubated for 12 hours at 37 deg C at 5% CO2 followed by addition of 23 nL compounds. After 24 hr incubation at 37 deg C and 5% CO2, 3 uL of luciferase assay detection reagent is added. A luminescence read is obtained on the PerkinElmer Viewlux after 12 min incubation at room temperature.
Potency is the fitted concentration of half-maximal effect.

Potency, inactive:
CCCC(=O)N1CCC1(C)C(=O)NS(=O)(=O)c1ccc(Cl)cc1 (centres undefined)
CC(=O)C[C@@H]1OC[C@H](CO)N1S(=O)(=O)c1ccc(C)cc1
Cc1ccccc1S(=O)(=O)NC(=O)C1(C)CCN1C(=O)C1(c2ccccc2)CCCC1 (centres undefined)
COc1ccc(CNC(=O)Cn2nnc(-c3ccccc3F)n2)cc1
Cc1ccc(NC(=O)[C@H](Cc2ccccc2)NC(=O)CC[C@H]2O[C@@H](n3ccc(=O)[nH]c3=O)[C@H](O)[C@@H]2O)cc1C
CCc1ccccc1NC(=O)c1cnn(-c2ccc(F)cc2)c1C1CCNCC1
COc1ccc(CNC(=O)c2ccc(-c3cccnc3)c3ccoc23)cc1OC
CN(C)C(=O)c1cccc(-c2cnc3c(NC=O)cc(-c4ccc(C(=O)N5CCOCC5)cc4)cn23)c1
C[C@H]1CN([C@@H](C)CO)C(=O)c2cc(C3=CCCCC3)cnc2O[C@@H]1CN(C)C(=O)Cc1ccccc1
O=C(Nc1ccccc1N1CCCC1)c1ccc2ccccc2c1
CN(CCO)C(=O)c1nc[nH]c1C(=O)N(C)Cc1ccccc1
N#CCSc1nc2ccc(N3CCOCC3)cc2c(=O)n1CCc1ccccc1
O=C(Nc1cc(C(F)(F)F)ccc1Cl)c1nc2ccccc2nc1N1CCCCC1
S=c1[nH]nc(-c2ccc(Cl)cc2)n1CC1CCCO1 (centres undefined)
CC1(C)CN(Cc2cccnc2)C(=O)[C@H]1CC(=O)Nc1ccc(Br)cc1
CC(=O)Nc1ccc2c3c(ccc([N+](=O)[O-])c13)CC2
Cc1cc(C)c2nc(N(CCN(C)C)C(=O)/C=C/c3cccs3)sc2c1
COc1ccc(CNS(=O)(=O)c2ccc(-c3cnc(C4CC4)o3)cc2)cc1
Cc1ccc(C(=O)N[C@H](C(=O)N2CCN(c3ncccn3)CC2)C(C)C)cc1
COc1ccc(-c2ccc3c(c2)C2CC3CCN2CCC#N)cc1 (centres undefined)
COC(=O)N/N=C/c1c[n+]([O-])c2ccccc2[n+]1[O-]
C[C@H]1NS(=O)(=O)c2cc(Cl)ccc2O[C@@H]1c1ccccc1
Cc1ccc(NC(=O)CCNS(=O)(=O)c2ccc3c(c2)oc(=O)n3C)cc1C

Potency, active:
CN(C)CCCN(C(=O)c1ccc(S(=O)(=O)N2CCCCCC2)cc1)c1nc2cc3c(cc2s1)OCCO3 11.2 µM
Oc1ccccc1N1CCN(C(=S)NCc2ccccc2)CC1 11.2 µM
Cc1ccc(C(C)C)cc1OCC(=O)Nc1ccccc1N1CCCC1 2.51 µM
CC1CC(C)(C)n2c(O)c(N=NC(N)=S)c3cccc1c32 (centres undefined) 5.01 µM
Cc1ccc(CN(Cc2cccnc2)C(=S)Nc2cc(Cl)ccc2C)cc1 10 µM
CCN(CC)CCNC(=O)c1ccc(NC(=O)c2cc(-c3ccncc3)nc3ccccc23)cc1 12.6 µM
